An excerpt weighted towards active compounds, which were near 1.1% of everything screened.
HTR5A inv ag: HTR5A inverse agonism, opioid heterodimer counter-screen; 0.083% of 340,000 active; AID 504634; inhibition, % at 9.3 µM; HTR5A cell line, luminescence; P47898; in the data active = inhibition mostly above about 23%, no sharp cut-off; inactive = mostly below about 18%;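 note: 0% = cells with DMSO and 100% = no-cell wells with DMSO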
Target sequence (P47898 whole entry, looked up): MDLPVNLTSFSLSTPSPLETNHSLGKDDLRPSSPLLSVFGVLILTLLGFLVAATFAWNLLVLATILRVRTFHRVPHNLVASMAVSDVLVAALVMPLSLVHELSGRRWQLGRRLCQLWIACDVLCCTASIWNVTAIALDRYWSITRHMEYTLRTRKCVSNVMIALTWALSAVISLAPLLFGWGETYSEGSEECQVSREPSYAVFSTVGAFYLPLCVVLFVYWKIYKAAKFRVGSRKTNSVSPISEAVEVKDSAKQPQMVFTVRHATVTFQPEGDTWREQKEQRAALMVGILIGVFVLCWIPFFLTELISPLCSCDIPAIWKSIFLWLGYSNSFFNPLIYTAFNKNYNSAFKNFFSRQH
OPRM1-OPRD1 inv: inverse agonist of human OPRM1-OPRD1 heterodimerization | AID 504357 | inhibition, % at 9.3 µM | cell-based MOR-DOR heterodimer luminescence, inverse agonism | 0.21% of 340,000 active; in the data active = inhibition above about 22%, passing the limit was not always enough;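 note: 0% = cells with DMSO and 100% = wells without cells with DMSO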
OPRM1-OPRD1 ag: agonists of human mu-delta opioid receptor heterodimerization; P35372+P41143; cells, OPRM1-OPRD1 heterodimerization, luminescence; activation, % at 9.3 µM; 0.3% of 340,000 active; AID 504326;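 note: 0% = vehicle-treated cells and 100% = reference agonist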
HTR5A ag ctr: activates human HTR5A in OPRM1-OPRD1 agonist counter-screen; HTR5A agonist assay, luminescence, cell-based; activation, % at 9.3 µM; 0.61% of 340,000 active; AID 504692; in the data active = activation mostly above about 9.5%, no sharp cut-off; inactive = mostly below about 7.6%;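 note: 0% = cells with vehicle only and 100% = reference agonist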
MOR-DOR ag conf: OPRM1-OPRD1 heterodimer agonism, confirmation. activation, % at 9.3 µM. 45% of 830 active. cells, MOR-DOR heterodimerization, luminescence complementation. shares compounds with OPRM1-OPRD1 ag;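 note: 0% = vehicle-treated cells and 100% = reference agonist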
HTR5A ag counter: HTR5A agonism, opioid heterodimer counter-screen | shares compounds with OPRM1-OPRD1 ag | HTR5A agonist counterscreen, cell luminescence | activation, % at 9.3 µM | 8% of 830 active; in the data active = activation above about 17%;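 note: 0% = vehicle-treated cells and 100% = reference agonist response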
Numbers without * were called inactive; i = inactive; / = no result given. Cut-off read from the data, not from the text of the source, unless noted: active = activation above about 18%; inactive = the rest.

SMILES	HTR5A inv ag	OPRM1-OPRD1 inv	OPRM1-OPRD1 ag	HTR5A ag ctr	MOR-DOR ag conf	HTR5A ag counter
Cc1ccc(C(=O)/C=C/c2cc(C#N)n(C)c2C)cc1	3.3	8.8	-1.7	4.4	/	/
O=C(COC(=O)c1ccc(F)cc1F)Nc1cc(S(=O)(=O)N2CCOCC2)ccc1Cl	0.6	4.3	-0.6	-0.2	/	/
CN(C)CCCN(C(=O)c1ccc(S(=O)(=O)N2CCOCC2)cc1)c1nc2ccc(F)cc2s1	-26.2	11.1	-1.9	7.2	/	/
COc1ccc(CC(=O)N/N=C/c2sccc2C)cc1	-7.1	13.7	-2.7	1.9	/	/
CCOC(=O)C1(Cc2ccccc2)CCN(Cc2cn(CC(=O)OC)c3ccccc23)CC1	20.2	0.2	-0.1	-2.8	/	/
Cc1ccc2c(Cl)c(Cc3ccccc3)c(=S)[nH]c2n1	-1.8	-103.5	20.9*	0.5	34.7*	-1.6
COc1ccc(C2OCC(C)([N+](=O)[O-])CO2)cc1 (configuration not stated)	13.2	11.9	-2.3	-3.2	/	/
CC(=O)c1ccc(S(=O)(=O)NCc2ccc(C(=O)NCC(c3ccccc3)N(C)C)cc2)cc1 (configuration not stated)	-10.8	-291.7	54.6*	3.8	48.7*	-3.9
COc1ccccc1N1CCN(C(c2cccs2)C(C)NC(=O)c2cccs2)CC1 (configuration not stated)	2.5	-138.0	23.4*	-6.1	13.0	8.4
O=C(OCc1ccccc1)/C(=C/c1cccc(Br)c1)NC(=O)c1ccco1	2.2	-115.1	20.8*	1.7	-2.5	-3.5
Cc1cc2c(cc1C)C(=O)C(=O)N2	8.3	23.9	-4.9	-2.2	/	/
O=C1NCN(c2ccccc2)C12CCN(CCCC(c1ccc(F)cc1)c1ccc(F)cc1)CC2	-22.1	-166.3	30.8*	6.2	-0.3	5.1
CCN1CC(CN(C)Cc2cn(-c3cccc(C)c3)nc2-c2cccc(F)c2)CC1=O (configuration not stated)	-4.5	-103.7	19.9*	1.6	-0.1	5.0
CCCc1nc2c(=O)n(C)c(=O)nc-2n(C)n1	-26.0	-129.8	27.8*	9.4*	336.8*	-0.1
Cn1c(N2CCN(S(=O)(=O)c3ccc(F)cc3)CC2)nc2ccccc21	17.2	10.0	-2.1	-1.4	/	/
Cc1ccc2cc(C(c3nnnn3Cc3ccccc3)N3CCc4ccccc43)c(=O)[nH]c2c1 (configuration not stated)	-10.5	-108.0	19.8*	-2.8	60.4*	-1.4
Cc1ccc(CSCC(=O)N/N=C/c2sccc2C)cc1	23.4	-478.4	89.0*	-6.5	179.7*	3.9
CCC(=O)c1ccc(N2CCN(S(=O)(=O)c3ccccc3)CC2)c(F)c1	4.5	-103.7	20.7*	-1.5	2.8	7.6
Cn1nc(-c2ccccn2)nc2c(=O)n(C)c(=O)nc1-2	-25.3	-223.4	40.9*	8.8	28.2*	1.4
COc1cc(/C=C/C(=O)OCC(=O)c2ccc(S(=O)(=O)N3CCCCC3)cc2)cc(OC)c1OC	-15.1	18.3	-3.8	6.4	/	/
COc1ccc(/C=C/C(=O)c2ccc(NC(=O)c3cccs3)cc2)cc1OC	-1.2	-8.2	1.4	0.5	/	/
NC1=NC2(CCN(Cc3ccccc3)CC2)n2c(nc3ccccc32)N1	-4.4	-244.7	49.7*	-1.1	27.8*	1.5
Cc1ccc2c(C)c(C(=O)N(Cc3ccccc3)C3CCS(=O)(=O)C3)oc2c1 (configuration not stated)	-7.0	-195.2	35.0*	2.9	-3.8	-1.9
COc1ccc(CC(=O)N2CCCC(CNC(=O)c3ccccc3Cl)C2)cc1 (configuration not stated)	-3.9	6.5	-0.9	1.4	/	/
CNC(=O)/C(C#N)=C/c1ccc(-c2ccc(OC)cc2[N+](=O)[O-])o1	-0.5	-116.2	18.6*	0.2	1.2	-6.3
SMILES	HTR5A inv ag	OPRM1-OPRD1 inv	OPRM1-OPRD1 ag	HTR5A ag ctr	MOR-DOR ag conf	HTR5A ag counter
Cc1c(Cl)cccc1NC(=S)NN	-1.6	-12.2	2.3	-3.4	/	/
CCN(CC)Cc1cc(Nc2c3ccccc3nc3c4ccccc4n(C)c23)cc(CN(CC)CC)c1O	-6.6	i	144.0*	1.7	148.6*	-2.5
O=C(COC(=O)CNC(=O)c1sc2ccccc2c1Cl)NC1CCS(=O)(=O)C1 (configuration not stated)	-0.8	9.5	-1.5	-3.1	/	/
CCOC(=O)C1(CC2CC2)CCN(Cc2cn(C)c3ccccc23)CC1	16.6	-124.5	18.1*	-5.1	-2.7	-6.4
COc1cc([N+](=O)[O-])cc(/C=N/NC(=O)c2ccc(NC(=O)c3ccc(C)cc3)cc2)c1O	-16.9	-1.9	0.3	6.0	/	/
CCN(c1ccccc1)S(=O)(=O)c1cc(C(=O)NCC(c2ccc(OC)cc2)N(C)C)ccc1C (configuration not stated)	-16.3	-107.4	20.5*	4.5	6.2	2.4
CCN(CC)C(CNC(=O)CSc1nnnn1-c1ccc(C)c(C)c1)c1ccco1 (configuration not stated)	8.4	-7.7	1.9	-3.5	/	/
O=C(C1=C(O)C(=O)N(CCN2CCOCC2)C1c1ccc(F)cc1)c1cc2ccccc2o1 (configuration not stated)	-3.3	10.1	-1.9	0.8	/	/
Cc1ccc(Nc2nc(N/N=C/c3c[nH]c4ccccc34)nc(N3CCOCC3)n2)cc1	-4.0	-113.2	18.8*	1.5	15.7	2.4
CC(=O)NC12CC3CC(C1)CC(C(=O)N1CCN(S(=O)(=O)c4ccccc4[N+](=O)[O-])CC1)(C3)C2	6.3	1.9	-0.5	-2.6	/	/
C=CCOc1c(Cl)cc(CNCCCN2CCOCC2)cc1OC	-10.2	9.0	-1.9	2.8	/	/
COc1ccccc1OCC(=O)Nc1cc2c(cc1C(=O)O)OCCCO2	-14.1	5.0	-0.7	1.6	/	/
CN(C)CCCN(C(=O)c1ccc(S(=O)(=O)N2CCCCCC2)cc1)c1nc2ccc(F)cc2s1	-2.8	i	154.6*	2.1	2.6	2.2
CCCC(=O)Nc1ccccc1NC(=O)c1ccc(OC(C)=O)cc1	-19.9	3.1	-0.6	3.6	/	/
O=C(CSc1nnc(COc2ccc(Cl)cc2)o1)NC1CC2CCC1C2 (configuration not stated)	-11.2	-3.0	0.5	4.6	/	/
Cc1cc2oc(C(=O)N(Cc3ccccc3)C3CCS(=O)(=O)C3)c(C)c2cc1C (configuration not stated)	-6.9	-215.6	39.9*	5.7	21.3*	-3.6
COc1cccc(CNCCc2c[nH]c3ccccc23)c1OCc1ccccc1	-45.4	-98.8	18.0*	9.7	27.2*	8.1
N#CCSc1nc2ccccc2c(=O)n1CCCC(=O)NCC1CCCO1 (configuration not stated)	7.1	8.4	-1.8	-2.8	/	/
CN(C)C(CNC(C(=O)Nc1ccc(F)cc1)c1ccccc1)c1ccccc1 (configuration not stated)	-7.7	i	230.0*	2.6	-0.2	2.7
Cc1ccc(NC(=O)Nc2cc(Cl)ccc2C2COC(=O)C2=N)cc1 (configuration not stated)	-3.5	-118.5	23.1*	1.2	4.8	39.4*
Cc1ccc2sc(N(CCCN(C)C)C(=O)c3ccc(S(=O)(=O)N(C)C4CCCCC4)cc3)nc2c1C	5.1	-162.5	31.3*	-2.1	49.5*	21.6*

Screens from PubChem BioAssay.
